Source: PubChem
Most compounds without a hit are left out; they make up all but 21% or so of the library.
DRD3 agonist = activates the human D3 dopamine receptor; 410,000 tested, 0.58% active; max activation, %; P35462; D3R DiscoveRx beta-arrestin cells, luminescence, 90 min; in the data active = max activation above about 30%
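Agonist-mode cell screen: cells plated at 1500/well and incubated overnight at 37 °C, then exposed to library compounds for 90 min at 37 °C. Detection reagent was added for 30–60 min at room temperature, and luminescence was read.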
ClpP mod = qHTS Assay for Activators of ClpP; ATP-dependent Clp protease proteolytic subunit (Bacillus subtilis (strain 168)), P80244; purified B. subtilis ClpP, FRET peptide cleavage, 20 min; Potency, µM (titrated, usually from 57.5 µM); 340,000 tested, 1.9% active; active = well fitted falling curve with a large enough effect; inconclusive = small, poorly fitted or top-dose-only effect; inactive = no such curve, though single readings can be large or run the other way; note: the source files actives as falling curves though it sought activators and does not explain the sign; nearly all actives have a fitted effect of over 65% in size
Target sequence (P80244 whole entry, looked up): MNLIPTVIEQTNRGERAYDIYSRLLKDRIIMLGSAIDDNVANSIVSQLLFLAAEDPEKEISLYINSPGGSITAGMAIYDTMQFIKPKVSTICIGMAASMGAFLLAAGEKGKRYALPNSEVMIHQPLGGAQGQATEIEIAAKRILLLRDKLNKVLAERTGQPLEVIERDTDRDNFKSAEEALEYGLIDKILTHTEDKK
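Buffer: 100 mM Tris/HCl pH8, 100 mM KCl, 0.05% low protease BSA, 2.5% glycerol, 0.01% Tween-20. ClpP 10 microg/mL final; 20 min RT; delta FRET normalized to ADEP and DMSO controls.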
TDP1 cell CPT = growth inhibition of DT40 Tdp1-/-;hTDP1 cells with camptothecin (screen for TDP1 inhibitors); chicken DT40 Tdp1-/-;hTDP1 cells + 20 nM CPT, ATP luminescence, 48 h; 420,000 tested, 12% active; Potency, µM (series often up to 46.2 µM), hits mostly inhibitors; AID 686979; note: nearly all actives have a fitted effect of over 55% in size
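Chicken DT40 Tdp1-/- cells complemented with human TDP1, 400 cells/well, exposed to compounds plus 20 nM camptothecin for at least 48 h at 37 C; viability read as ATP content by CellTiter-Glo luminescence.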
DRD3 antagonist = antagonists of human D3 dopamine receptor; D3R cells, DiscoveRx beta-arrestin luminescence, antagonist mode; hits give low values; max response, negative = inhibition, %; 360,000 tested, 2.5% active; AID 652054; in the data active = max response below about -50%; inconclusive = no clear call, values can overlap the other calls
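Cells plated overnight at 1500 cells/well, then exposed to library compounds with dopamine controls for 90 minutes at 37 degrees C. DiscoveRx reagent added for 30–60 minutes at room temperature; luminescence read, quantitative HTS format.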
IL1B secr inh = blocks inflammasome-driven IL-1 beta release | THP-1 LPS/ATP IL-1B secretion, AlphaLISA, 16 h; hits give low values | activity change, % at 57.5 µM | 360,000 tested, 4.7% active; in the data active = activity change below about -50%; inconclusive = mostly about -30% to -49%
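THP-1 cells pretreated 1 hr with compounds (up to 57.5 uM final), then stimulated with LPS (250 ng/mL final) plus ATP (1.25 mM final); secreted IL-1B measured by AlphaLISA after 16 hr, decreased signal indicating inhibition.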
DT40 TDP1 no CPT = qHTS for Inhibitors of human tyrosyl-DNA phosphodiesterase 1 (TDP1): qHTS in cells in absence of CPT. DT40 Tdp1-/- hTDP1 cells, no CPT, ATP luminescence, 48 h. Potency, µM (top dose mostly 46.2 µM), usual class: inhibitors. 420,000 tested, 15% active; note: nearly all actives have a fitted effect of over 55% in size
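No-CPT arm: Tdp1-/-;hTDP1 DT40 cells (400/well) plus compounds, incubated ≥48 hr at 37 °C. Readout CellTiter-Glo luminescence.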
Numbers stand for hits; [ ] = remark or other dose. Unless noted, calls come from the whole dose curve; as a rule, active = well fitted inhibition curve with a large enough effect; inconclusive = small, poorly fitted or top-dose-only effect; inactive = flat fitted curve, though single readings scatter.

`Cc1cc(N2CCN(S(=O)(=O)c3ccc(Br)cc3)CC2)n2ncnc2n1` gave DRD3 agonist inactive, TDP1 cell CPT inactive, DRD3 antagonist inactive, IL1B secr inh inactive and DT40 TDP1 no CPT inactive.
Screening COc1ccc2cc(CNCc3ccccc3Cl)c(N3CCCC(CO)C3)nc2c1 (configuration not stated) returned TDP1 cell CPT inactive[9.04 µM] and DT40 TDP1 no CPT inconclusive.
`CC1S/C(=N/N=C2CCC(C(C)(C)C)CC2)NC1=O` (configuration not stated) gave DRD3 agonist inactive, ClpP mod inactive, TDP1 cell CPT inconclusive, DRD3 antagonist inconclusive, IL1B secr inh inactive and DT40 TDP1 no CPT inconclusive.
Screening NC(CCc1ccccc1)c1csc(NC(=O)NCCc2ccccc2)n1 (configuration not stated) returned DRD3 agonist inactive, ClpP mod inactive, TDP1 cell CPT 23.1µM, DRD3 antagonist inactive, IL1B secr inh inconclusive and DT40 TDP1 no CPT inconclusive.
For COCCn1c(C)cc(O)c(C(c2ccccc2)N2CCN(C)CC2)c1=O (configuration not stated) the results were DRD3 agonist inactive, ClpP mod inactive, TDP1 cell CPT inactive and DT40 TDP1 no CPT inactive.
Screening Cc1cc(CNC(=O)c2ccc(C)c([N+](=O)[O-])c2)c2ccccc2n1 returned DRD3 agonist inactive, TDP1 cell CPT 13µM, DRD3 antagonist inactive, IL1B secr inh inactive and DT40 TDP1 no CPT 9.2µM.
`COc1ccc(-c2noc(CSc3nnc(C)n3-c3ccc(C)cc3)n2)cc1OC` gave DRD3 agonist inactive, ClpP mod inactive, TDP1 cell CPT inconclusive and DT40 TDP1 no CPT inconclusive.
For O=C(CN1CCCC1)Nc1cc(C(F)(F)F)cc(C(F)(F)F)c1 the results were DRD3 agonist inactive, TDP1 cell CPT inactive, DRD3 antagonist inactive, IL1B secr inh -69 and DT40 TDP1 no CPT inactive.
CCCCOc1ccc(C(=O)NCc2cn3cccc(C)c3n2)cc1 was read as DRD3 agonist inactive, ClpP mod inactive, TDP1 cell CPT inconclusive and DT40 TDP1 no CPT inconclusive.
Cn1c(SCC(=O)NNC(=O)c2ccc(Cl)cc2)nnc1-c1cccnc1 was read as DRD3 agonist inactive, ClpP mod inactive, TDP1 cell CPT inactive, DRD3 antagonist inactive, IL1B secr inh inactive and DT40 TDP1 no CPT inactive.
Screening Cc1[nH]n(-c2ccccc2)c(=O)c1N=Nc1ccccc1O returned DRD3 agonist inactive, TDP1 cell CPT 0.52µM, DRD3 antagonist inactive, IL1B secr inh inactive and DT40 TDP1 no CPT 0.41µM.
Oc1ccc(C=NNC(=S)Nc2ccc(F)cc2)c(O)c1 was read as DRD3 agonist 33.0, TDP1 cell CPT inactive, DRD3 antagonist inactive, IL1B secr inh inactive and DT40 TDP1 no CPT inconclusive.
`Cc1cc([N+](=O)[O-])nn1CCCC(=O)Nc1sc2c(c1C(N)=O)CCCC2` gave DRD3 agonist inactive, ClpP mod inactive, TDP1 cell CPT inconclusive, DRD3 antagonist inactive, IL1B secr inh inconclusive and DT40 TDP1 no CPT 18µM.
For Cc1ccc(S(=O)(=O)c2c(C)nn(C(C)(C)C)c2OC(=O)c2ccco2)cc1 the results were DRD3 agonist inactive, ClpP mod inactive, TDP1 cell CPT inactive, DRD3 antagonist inactive, IL1B secr inh inactive and DT40 TDP1 no CPT inconclusive.
Screening Cc1ccc(-c2nc3ccc(Cl)cn3c2CC2CCCCC2)cc1 returned DRD3 agonist inactive, ClpP mod inactive, TDP1 cell CPT inactive, DRD3 antagonist inactive, IL1B secr inh inactive and DT40 TDP1 no CPT inconclusive.
`COc1ncc2nc(-c3cccs3)c(=O)n(C)c2n1` gave TDP1 cell CPT inactive and DT40 TDP1 no CPT inactive.
For Cc1ccc(NC(=O)CSc2ncnc3ccccc23)cc1S(=O)(=O)N1CCOCC1 the results were DRD3 agonist inactive, TDP1 cell CPT inconclusive, DRD3 antagonist inactive, IL1B secr inh -100 and DT40 TDP1 no CPT 15µM.
